TNFa cytotox: toxic to HUVEC cells under TNF alpha stimulation; AID 848; cell count reduction, % at 2 µM; HUVEC TNFalpha-stimulated, Hoechst cell count, imaging; 93,000 compounds, 0.17% hits;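 active = cell count reduction exceeding the screen mean by over 5 SD, scaled to untreated wells per plate, cut at about 78% in these data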;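 note: cells counted after 24 h of TNF alpha exposure following the 1 h pretreatment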
VCAM1 TNFa inh: reduces TNF alpha induced VCAM1 expression in HUVEC; HUVEC TNFa-induced VCAM-1 immunofluorescence, high-content imaging; inhibition, % at 2 µM; 95,000 compounds, 0.48% hits;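 active = inhibition above the batch mean plus 3 SD, with images confirmed as a hit by eye, cut at about 37% in these data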;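 note: 0% = TNF-stimulated DMSO wells and 100% = unstimulated control wells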
HUVEC tox IL1B: toxic to HUVEC cells under IL-1B stimulation | 94,000 compounds, 0.41% hits | HUVEC cell count loss, Hoechst imaging, IL-1B stimulated | cell count reduction, % at 2 µM;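 active = cell count reduction more than 3 SD above the screen-wide mean, cut at about 70% in these data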;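 note: normalized per plate to untreated control cells as the no-loss baseline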
IL1B NFkB inh: blocks IL-1B driven NFkB nuclear translocation in HUVEC cells | 94,000 compounds, 0.43% hits | HUVEC IL-1B NFkB p65 nuclear translocation imaging | inhibition, % at 2 µM | AID 796;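 active = inhibition above about 30% together with a positive call from visual inspection of the well image, limit read from the data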;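 note: nuclear over cytoplasmic p65 intensity ratio measured by imaging; 0% = IL-1B stimulated DMSO wells and 100% = unstimulated DMSO wells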
E-sel TNF inh: TNF alpha driven E-selectin expression inhibition | HUVEC TNFa-induced E-selectin immunofluorescence, high content | inhibition, % at 2 µM | 120,000 compounds, 0.71% hits | AID 1246;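 active = inhibition above the batch mean plus 3 SD, and confirmed as a hit on visual image review, cut at about 43% in these data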;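 note: 0% = TNF-stimulated DMSO wells and 100% = unstimulated control wells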
NFkB transloc pot: enhances IL-1B driven NFkB nuclear translocation; 94,000 compounds, 0.3% hits; activation, % at 2 µM; AID 819; HUVEC IL-1B NFkB p65 nuclear translocation imaging;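 active = activation above 40%, about the mean plus 3 SD, also judged a hit on visual image review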;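 note: percent activation is computed from the nuclear over cytoplasmic p65 intensity ratio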
An asterisk follows results filed as active; u = inconclusive; x = no result given. Most compounds without a hit are left out; they make up all but 1.6% or so of the library.

SMILES	TNFa cytotox	VCAM1 TNFa inh	HUVEC tox IL1B	IL1B NFkB inh	E-sel TNF inh	NFkB transloc pot
Cc1cc(C(=O)CN2C(=O)NC(C)(c3cccc(Br)c3)C2=O)c(C)n1Cc1ccco1 (centres undefined)	-42	4	-10	10	x	-10
COc1ccc(Nc2cc(Cl)nc(N)n2)cc1OC	x	x	x	x	8	x
Nc1nnc(SCC(=O)NCc2ccc3c(c2)OCO3)s1	-25	93*	0	3	-6	-3
FC(F)(F)c1ccc2c(c1)[nH]c(=S)n2C1CC1	x	x	x	x	-19	x
O=C(/C=C\Nc1cccc(F)c1)c1cccs1	-31	3	-14	9	70*	-9
COc1ccccc1CC(=O)Nc1ccc(-c2noc(COc3cccc(C)c3C)n2)cc1	-12	4	-21	8	-9	-9
CCOC(=O)c1cc2c(=O)n3ccccc3nc2n(CCCOC)c1=NC(C)=O	-9	0	-3	-13	-12	13
COc1ccc(NC(=O)C(Cl)=C(Cl)Cl)cn1	x	x	x	x	-13	x
O=C(c1ccc([N+](=O)[O-])cc1)N(Cc1ccc(Cl)cc1)N1C(=O)CCCC1=O	3	46*	34	23	22	-23
Cc1cc(C(=O)Nc2nc3c(s2)CCCC3)no1	-18	4	-4	-18	40*	18
Cc1ccc(S(=O)(=O)Nc2nncs2)cc1	-6	13	-30	-55	-27	55*
COc1ccc(C(=O)c2ccc(OC)c(N)c2)cc1N	13	20	-13	-70	-20	70*
CCOC(=O)C1CCCN(c2ncnc3c2cnn3-c2ccc(Cl)cc2)C1 (centres undefined)	-1	-40	-24	-14	63*	14
C=CCN1C(=O)NC(c2ccccc2)(C(F)(F)F)S/C1=C(\C#N)c1nnc(N2CCOCC2)n1-c1ccccc1 (centres undefined)	x	x	x	x	20	x
CCN(CC)C(=O)CN(c1ccc(Cl)cc1)S(=O)(=O)c1ccccc1	100*	u	17	6	-12	-6
CCCc1sc(N/N=C/c2ccccn2)nc1-c1ccc(Br)cc1	-8	94*	-23	-24	-8	24
CC1(C)NC(=O)N(CC(=O)OCC(=O)Nc2cc(S(=O)(=O)N3CCCCC3)ccc2Cl)C1=O	x	x	x	x	2	x
O=C1[C@H]2[C@H](ON3CCCC[C@H]23)C(=O)N1c1ccc(Cl)cc1	x	x	x	x	25	x
COc1ccccc1N1CCN(C(=O)c2cc(-c3ccc(Cl)cc3)on2)CC1	6	-14	14	44*	x	-44
COc1ccc2c(c1)C1CC(C)(NC(=O)C1S(=O)(=O)c1ccc(F)cc1)O2 (centres undefined)	x	x	x	x	77*	x
O=C(CN1CCN(CC(=O)Nc2ccc(OCc3ccccc3)cc2)CC1)Nc1ccc(F)cc1	3	-2	15	2	64*	-2
CCOC(=O)c1ccc(COC(=O)c2cc3ccccc3oc2=O)o1	6	-5	76*	2	2	-2
Cc1ccc(C(=O)CSc2nnc(-c3ccccc3)o2)cc1	0	10	93*	-5	-5	5
COC(=O)c1sc2cnccc2c1N	-24	15	78*	-14	x	14
CCOc1ccc(-c2nnc3sc(COc4ccc(Cl)cc4)nn23)cc1	-15	6	-68	-18	10	18
SMILES	TNFa cytotox	VCAM1 TNFa inh	HUVEC tox IL1B	IL1B NFkB inh	E-sel TNF inh	NFkB transloc pot
CC(C)(C)OC(=O)N[C@@H](Cc1ccccc1)c1nnc(S(=O)(=O)Cc2ccccc2)o1	-14	8	-113	38*	18	-38
Cc1ccc2[nH]c3c(c2c1)CN(C(=O)CN1CCN(c2cccc(C)c2C)CC1)CC3	-3	-8	-24	-15	-11	15
COc1ccc(NC(=S)N/N=C/c2cccn2Cc2ccc(F)cc2)cc1	x	x	x	x	1	x
Cc1cc(C)cc(CSCC(=O)N/N=C/c2ccc(OCC(=O)NCc3ccco3)cc2)c1	9	0	-32	-20	48	20
CSc1ccccc1NC(=O)Nc1ccc(Cl)cc1	-24	10	-5	-38	21	38
CCOC(=O)c1c(NC(=S)NCC2CCCO2)sc(C)c1C (centres undefined)	x	x	x	x	9	x
COC(=O)C(Cc1ccccc1)P(=O)(c1ccccc1)c1ccccc1 (centres undefined)	x	x	x	x	-8	x
CC(/C=N/Nc1nnc2c(n1)[nH]c1ccccc12)=C\c1ccco1	2	-3	4	-65	x	65*
CSc1ccccc1C(=O)N1CCc2ccccc2C1	x	x	x	x	12	x
COc1ccc(CC(=O)N2CCN=C2SC)cc1	-31	3	-3	-12	6	11
CCn1c(SCC(=O)N2c3ccccc3CC2C)nnc1-c1ccco1 (centres undefined)	0	15	-13	45*	5	-45
CC(C)(C)C1=CC(=O)C(=O)C(C(C)(C)C)=C1	x	x	x	x	89*	x
Cc1nc(NCC2CCCO2)c2oc3ccccc3c2n1 (centres undefined)	x	-25	3	-4	-4	4
CCC(C)(C)n1nnnc1C(c1ccc(OC)c(OC)c1)N1CCN(c2ccccc2)CC1 (centres undefined)	-6	2	-36	-1	83*	1
N#Cc1cc2sc3nnc(-c4ccncc4)n3c2cc1C#N	x	x	x	x	58*	x
COc1ccc(/C=N\NC(=O)c2ccc(=O)[nH]n2)cc1O	x	x	x	x	-2	x
CCN(CC)c1ccc(NC(=S)Nc2ccc(F)cc2)cc1	x	x	x	x	-4	x
CC(=O)Nc1ccccc1NS(=O)(=O)c1ccc(Cl)cc1	-17	4	15	30*	-11	-30
CCCS(=O)(=O)N1CCC(C(=O)NCCCOC)CC1	-3	-10	-63	-23	100*	23
Cn1c(CCNC(=O)c2ccc(Cl)c(Cl)c2)nnc1SCc1ccc(Cl)c(Cl)c1	4	3	-43	-14	100*	14
CC1=C(C(=O)N(C)C)C(c2ccc(N3CCOCC3)cc2)NC(=O)N1 (centres undefined)	x	x	x	x	-31	x
CCN(C(=O)CN1CC(C)OC(C)C1)c1c(N)n(Cc2ccccc2)c(=O)[nH]c1=O (centres undefined)	x	x	x	x	-7	x
Cc1ccc(-c2nc(CSCC(=O)Nc3cc(C)on3)c(C)o2)cc1	89*	38	18	16	x	-16
CN(CC(=O)O)S(=O)(=O)c1ccc(F)cc1	-10	-14	-28	-4	-10	4
CCNc1nc(NCC)nc(SCCOc2ccc(C)cc2)n1	x	x	x	x	1	x
O=C(O)CSC1c2ccccc2C(=O)N1Cc1ccccc1 (centres undefined)	-13	-4	-10	3	69*	-3
O=C(NC1CC1)c1ccc(S(=O)(=O)NCC2CCCCC2)cc1	53	51*	-3	-4	-5	4
CCCC(=O)Nc1c2c(nn1-c1ccc(C)cc1C)CSC2	16	-10	83*	15	-26	-15
Cc1cc(SCC(=O)c2ccc3c(c2)OCO3)nc2ccccc12	-8	12	-40	57*	5	-57
CCN(C(=O)CCS(=O)(=O)c1ccc(Br)cc1)c1ccc2c(c1)OCO2	x	x	x	x	96*	x
